Screening results: PubChem, The Scripps Research Institute Molecular Screening Center
An excerpt weighted towards active compounds, which were near 3.5% of everything screened.
MITF primary: human MITF inhibition, primary screen; O75030; AlphaScreen MITF homodimerization, bead proximity signal; inhibition, % at 2.6 µM; 0.91% of 650,000 active; AID 1259374; in the data active means inhibition above about 50%;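 further: 0% = vehicle wells with protein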
TEAD-YAP block: TEAD-YAP interaction inhibition; 1.4% of 640,000 active; inhibition, % at 9.12 µM; HEK-TIYL cells, TEAD-Gal4/YAP UAS-luciferase luminescence; in the data active means inhibition above about 32%;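 further: 0% = median of test compound wells and 100% = reference inhibitor wells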
FBW7 act: activators of human E3 ligase FBW7. 0.13% of 650,000 active. AlphaScreen FBW7–phospho-cyclin E peptide binding, activator screen. normalized activity (activation), % at 26.1 µM; in the data active means normalized activity above about 1.9%;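 further: purified mutant Fbw7 with reduced substrate affinity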
GPR151 ag: activates the human receptor GPR151; PathHunter beta-arrestin GPR151 cells, luminescence; activation, % at 11.2 µM; 1% of 650,000 active; in the data active means activation above about 4.9%;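 further: 0% = median of compound wells and 100% = cells with positive control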
Target sequence (Q8TDV0 whole entry, looked up): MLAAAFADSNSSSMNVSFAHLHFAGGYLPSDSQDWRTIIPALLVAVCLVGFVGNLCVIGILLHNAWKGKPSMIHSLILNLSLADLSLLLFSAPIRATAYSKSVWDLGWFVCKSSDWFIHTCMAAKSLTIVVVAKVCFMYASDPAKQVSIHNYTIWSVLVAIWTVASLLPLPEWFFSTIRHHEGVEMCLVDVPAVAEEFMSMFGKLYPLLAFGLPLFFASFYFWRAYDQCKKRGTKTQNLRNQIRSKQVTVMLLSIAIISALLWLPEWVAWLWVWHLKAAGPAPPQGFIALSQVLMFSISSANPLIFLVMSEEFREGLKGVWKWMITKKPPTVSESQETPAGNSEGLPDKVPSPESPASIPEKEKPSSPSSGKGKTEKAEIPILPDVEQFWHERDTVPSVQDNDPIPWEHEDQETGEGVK
MITF confirm: confirmation of human MITF inhibitors. inhibition, % at 2.6 µM. AlphaScreen MITF homodimerization, biotin/His-MITF beads. 16% of 4,700 active. AID 1259372. shares compounds with MITF primary;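 active means inhibition above a cutoff derived from the DMSO control wells, cut at about 28% in these data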;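 further: 0% = MITF dimer wells with DMSO only; inhibitors lower the bead chemiluminescence by keeping MITF from dimerizing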
AS interf DR: AlphaScreen optical interference, dose response counter-screen; shares compounds with MITF primary; AlphaScreen optical interference counterscreen, cell-free; IC50, µM; 6% of 480 active; AID 1259373; call rule not given here
AlphaScreen intf2: counter-screen: compounds optically interfering with AlphaScreen | shares compounds with MITF primary | LysRS AlphaScreen counterscreen, signal interference, triplicate | inhibition, % at 2.6 µM | 7.6% of 4,700 active | AID 1259376;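 active means inhibition above a cutoff derived from the DMSO control wells, cut at about 30% in these data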
Active calls of the source: *; / = not tested or not shown; ! = repeats disagree.

SMILES	MITF primary	TEAD-YAP block	FBW7 act	GPR151 ag	MITF confirm	AlphaScreen intf2	others
O=C(c1cccnc1)N1CCN(Cc2cccc(F)c2)CC1	75*	10	0	-1	15	12
Cc1ccccc1-n1nc2c(c1NC(=O)c1ccc(S(=O)(=O)N3CCCCC3)cc1)CS(=O)C2 (stereo unspecified)	15	2	0	3	/	/
O=C(Nc1cccc([N+](=O)[O-])c1)c1cccc(S(=O)(=O)Nc2cccc(F)c2)c1	-16	16	0	0	/	/
Cc1ccc(OCCCCN2CCCC2)c([N+](=O)[O-])c1	83*	4	0	0	-8	-2
Nc1nonc1C(=O)N/N=C\c1cc([N+](=O)[O-])c(Cl)cc1Cl	67*	4	1	0	-4	-6
COc1ccc(-n2cc(-c3ccccc3)c3c(NCCO)ncnc32)cc1	-47	2	0	-1	/	/
CC(C)N(C)CCOC(=O)/C=C/c1ccco1	59*	-2	-1	-1	62*	7	AS interf DR=>6.5
O=C(O)c1ccc(Br)c(S(=O)(=O)N2CCCCCC2)c1	-8	0	0	0	/	/
Cc1ccc(-n2nc3c(c2NC(=O)C2(c4ccc(Cl)cc4)CCCC2)CSC3)cc1	-58	-9	0	4	/	/
CC1(NCC(O)COc2ccccc2)CCS(=O)(=O)C1 (stereo unspecified)	65*	8	0	0	2	-2
CCOc1c(O)ccc(/C=C2\C(=O)Nc3ccc(Br)cc32)c1[N+](=O)[O-]	65*	-1	0	0	2	23
COc1ccc(S(=O)(=O)N(C)CC(=O)NCc2ccc3c(c2)OCO3)cc1C	-1	6	1	0	/	/
Fc1ccccc1CN1CCC(N2CCCCC2)CC1	-19	5	0	-1	/	/
CN(C)C(=O)C1C2NC(=S)N(c3ccc(Br)cc3)C1(C)Oc1ccc(Cl)cc12 (stereo unspecified)	68*	8	0	-1	23	10
NC1CCN(Cc2cccc(F)c2)CC1	-13	-2	0	0	/	/
COc1ccc(Cl)cc1NC(=O)CN1CCN(CC(=O)c2ccco2)CC1	53*	1	0	1	8	12
COc1ccc(C2C(C(C)=O)=C(O)C(=O)N2CCO)c(OC)c1 (stereo unspecified)	-7	-2	0	0	/	/
CCN(c1ccc(NC(=O)C(C)(C)C)cc1)c1nc(C)cc(C)n1	0	-3	0	-1	/	/
Cc1cccc(C2CC(=O)Nc3cc4c(cc32)OCO4)c1 (stereo unspecified)	8	18	0	-1	/	/
COc1ccc(CN2CCN(Cc3ccc(SC)cc3)CC2)cc1OC	76*	35*	0	2	20	19
O=C(c1ccncc1)N1CCN(Cc2ccc3c(c2)OCO3)CC1	87*	-6	1	-1	-1	1
O=C(N/N=C\c1ccccn1)c1ccccn1	54*	-44	-1	-2	28*	82*
O=C(CNCc1cccnc1)Nc1ccccc1N1CCOCC1	102*	-2	0	0	-102	-4
CCNc1nc(NCC)nc(N2N=C(C)CC2=O)n1	71*	8	0	0	41*	66*
N#Cc1c(-c2ccco2)cc(C2CC2)nc1N	-8	-18	0	0	/	/
SMILES	MITF primary	TEAD-YAP block	FBW7 act	GPR151 ag	MITF confirm	AlphaScreen intf2	others
c1ccc(CNc2nc(Nc3cnccn3)nc3c2ncn3-c2ccsc2)cc1	-4	14	0	-1	/	/
COc1ccc(CCNC(=O)c2cc(Nc3ccnn3C)nc3ccccc23)cc1	69*	-4	0	-2	0	-2
CC1(C)CC(=O)C2=C(C1)Nc1ccccc1NC2c1ccc(-c2ccccc2)cc1 (stereo unspecified)	-1	21	0	2	/	/
CCCS(=O)(=O)N1CCN(Cc2ccccc2F)CC1	57*	6	0	0	0	-4
COc1ccc(/C=C(/C#N)c2nc3ccccc3[nH]2)cc1	2	-51	0	-2	/	/
O=C(CN1CC(=O)Oc2ccccc21)Oc1ccc(F)cc1	69*	0	0	0	3	3
Cc1cc(C)c2c(N)c(-c3nc4ccccc4[nH]3)sc2n1	-4	-42	0	-4	/	/
Cc1cc(=O)n(C)c(=O)n1CCCNC(C)c1ccccc1 (stereo unspecified)	84*	7	0	-1	6	22
N#CC1=C(N)N(c2ccc(Br)cn2)C2=C(C(=O)CCC2)C1c1cccs1 (stereo unspecified)	-4	4	0	0	/	/
CN1CCN(CC(=O)N2CCCC2c2nc3ccccc3[nH]2)CC1 (stereo unspecified)	-3	-4	0	-2	/	/
